Results on 11 molecules are retold here after PubChem BioAssay.

The source made the active and inactive calls.

Assay [1] in a line: compounds binding Alexa647 anti-His antibody – biochemical, small-molecule microarray, 635 nm fluorescence, artefact control for SMM control protein annotation, primary screen (AID 1128).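 Also: score merges feature fluorescence with signal-to-noise for each printed compound spot.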 To be noted: higher = more signal.
Assay [2] deals with Human papillomavirus type 1a E7 protein (residues 1-88). Briefly: HPV1a E7 small-molecule binders, primary screen, biochemical, small-molecule microarray, residues 1-88, 635 nm (AID 1129). To be noted: small-molecule microarray binding, fluorescence 635 nm; higher = more signal.
The target of assay [3] is Focal adhesion kinase 1 (Homo sapiens) (UniProt Q05397). Briefly: PTK2 protein binding on printed compound slides – biochemical, small-molecule microarray, 635/667 nm fluorescence, BSA, DTT, primary screen (AID 1130).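 Also: composite of spot emission at 667 nm and signal to noise over triplicate slides.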 To be noted: 635 nm fluorescence, higher = more signal.
Sequence of Focal adhesion kinase 1 (Homo sapiens) (Q05397 whole entry, looked up): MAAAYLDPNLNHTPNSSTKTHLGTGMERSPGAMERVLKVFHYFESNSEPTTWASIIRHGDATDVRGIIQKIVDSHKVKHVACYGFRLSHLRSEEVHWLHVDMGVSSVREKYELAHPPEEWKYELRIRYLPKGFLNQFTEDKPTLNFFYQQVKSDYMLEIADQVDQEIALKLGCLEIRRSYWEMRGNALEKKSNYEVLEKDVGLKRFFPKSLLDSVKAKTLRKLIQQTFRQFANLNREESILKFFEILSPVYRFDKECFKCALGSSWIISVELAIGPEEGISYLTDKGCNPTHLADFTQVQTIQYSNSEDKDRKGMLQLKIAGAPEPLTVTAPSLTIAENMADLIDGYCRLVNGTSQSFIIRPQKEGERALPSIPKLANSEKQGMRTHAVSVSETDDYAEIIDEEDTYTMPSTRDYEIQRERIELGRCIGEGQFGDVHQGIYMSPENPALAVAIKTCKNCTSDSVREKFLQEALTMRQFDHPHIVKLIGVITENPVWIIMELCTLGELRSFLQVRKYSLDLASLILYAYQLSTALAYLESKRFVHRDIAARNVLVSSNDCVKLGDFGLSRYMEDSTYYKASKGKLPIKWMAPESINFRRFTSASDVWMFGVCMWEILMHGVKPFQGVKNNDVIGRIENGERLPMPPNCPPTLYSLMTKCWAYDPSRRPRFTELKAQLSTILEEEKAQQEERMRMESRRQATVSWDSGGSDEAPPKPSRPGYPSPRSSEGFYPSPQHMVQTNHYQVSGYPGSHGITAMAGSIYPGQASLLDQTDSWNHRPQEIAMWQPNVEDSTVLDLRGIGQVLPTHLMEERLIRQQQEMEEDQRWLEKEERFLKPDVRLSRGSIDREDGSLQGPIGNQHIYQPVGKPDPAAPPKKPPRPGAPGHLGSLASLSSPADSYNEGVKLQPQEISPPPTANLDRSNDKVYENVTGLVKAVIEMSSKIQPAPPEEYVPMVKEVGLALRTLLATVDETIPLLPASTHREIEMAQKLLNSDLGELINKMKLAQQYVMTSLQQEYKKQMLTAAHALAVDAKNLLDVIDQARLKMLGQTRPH
Assay [4] deals with Fibrinogen (Alexa647-labelled). Briefly: Alexa647-fibrinogen binding to printed small molecules – biochemical, small-molecule microarray, 635/667 nm fluorescence, artefact control for SMM control-protein annotation, profiling panel (AID 1131).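 Also: z-score merges 667 nm fluorescence with per-spot signal-to-noise over triplicate slides.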 To be noted: fibrinogen-A647 binding fluorescence, higher = more signal.
Assay [5] deals with Follistatin (Homo sapiens) (UniProt P19883). The assay is described as follows: FST protein binding to printed compounds – biochemical, small-molecule microarray, 635/667 nm fluorescence, primary screen (AID 1132). To be noted: 635 nm fluorescence, higher = more signal.
Sequence of Follistatin (Homo sapiens) (P19883 whole entry, looked up): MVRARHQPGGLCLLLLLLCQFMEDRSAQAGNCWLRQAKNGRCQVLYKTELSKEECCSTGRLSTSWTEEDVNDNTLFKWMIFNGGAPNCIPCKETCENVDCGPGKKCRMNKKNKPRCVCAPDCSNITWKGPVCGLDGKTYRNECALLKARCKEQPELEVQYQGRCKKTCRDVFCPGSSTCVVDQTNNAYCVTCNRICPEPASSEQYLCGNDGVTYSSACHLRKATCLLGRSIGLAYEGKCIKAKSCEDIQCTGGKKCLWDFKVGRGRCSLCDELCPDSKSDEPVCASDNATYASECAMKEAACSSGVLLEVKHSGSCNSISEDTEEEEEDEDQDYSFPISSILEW
Assay [6] has as its target Fibroblast growth factor 2 (Homo sapiens) (UniProt P09038). The assay is described as follows: basic fibroblast growth factor binding to printed compounds – biochemical, small-molecule microarray, 635/667 nm fluorescence, primary screen (AID 1133). To be noted: FGF2, fluorescence 635/667, higher = more signal.
The nature of assay [7]: JC-1 mitochondrial potential readout, lung cancer cells – cell-based, A549, JC-1 fluorescence, basal, 24 h, 100 nL, profiling panel (AID 1138).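 Also: A549 lung adenocarcinoma cells under basal conditions with no added stimulus; test concentration not given here.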 To be noted: higher = more signal.
Assay [8] has as its system Lefty1. Briefly: Lefty1 protein binding to printed compounds – biochemical, small-molecule microarray, 635/667 nm fluorescence, primary screen (AID 1139). To be noted: fluorescence 635/667, higher = more signal.
In assay [9] the test system is wheat germ agglutinin (Triticum aestivum), Alexa647-labelled. Briefly: Alexa647-WGA lectin binding to printed small molecules – biochemical, small-molecule microarray, 635/667 nm fluorescence, artefact control for SMM control-protein annotation, profiling panel (AID 1140).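 Also: score merges 667 nm feature emission with signal to noise over triplicate slides.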 To be noted: WGA-A647 binding, 635 nm fluorescence, higher = more signal.
Assay [10] addresses Luciferin 4-monooxygenase (Photinus pyralis) (UniProt P08659). The assay is described as follows: inhibition of purified Photinus pyralis luciferase – biochemical, luminescence, purified enzyme, 2006 set, primary screen (AID 1141).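 Also: cell-free assay with purified firefly luciferase at 100 ng per well in PBS; test concentration not given here.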 To be noted: purified firefly luciferase, SteadyGlo luminescence, 30 min; higher = more signal, called active from +8 up or from −8 down.

Sequence of Luciferin 4-monooxygenase (Photinus pyralis) (P08659 whole entry, looked up): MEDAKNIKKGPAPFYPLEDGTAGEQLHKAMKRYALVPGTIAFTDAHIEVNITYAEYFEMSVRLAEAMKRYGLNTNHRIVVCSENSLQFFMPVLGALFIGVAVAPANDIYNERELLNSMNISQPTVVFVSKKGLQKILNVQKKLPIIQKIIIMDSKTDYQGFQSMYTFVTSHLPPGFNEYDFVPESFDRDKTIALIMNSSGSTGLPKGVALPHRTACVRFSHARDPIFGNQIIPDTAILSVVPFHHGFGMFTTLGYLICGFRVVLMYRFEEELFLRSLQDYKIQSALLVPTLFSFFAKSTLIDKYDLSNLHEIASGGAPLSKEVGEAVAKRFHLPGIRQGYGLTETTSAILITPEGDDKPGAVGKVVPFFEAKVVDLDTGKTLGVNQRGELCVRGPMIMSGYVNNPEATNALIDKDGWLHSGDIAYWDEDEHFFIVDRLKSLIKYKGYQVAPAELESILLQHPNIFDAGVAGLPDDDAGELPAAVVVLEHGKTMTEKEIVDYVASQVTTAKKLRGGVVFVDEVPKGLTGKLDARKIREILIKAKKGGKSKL
Sequence of Fibroblast growth factor 2 (Homo sapiens) (P09038 whole entry, looked up): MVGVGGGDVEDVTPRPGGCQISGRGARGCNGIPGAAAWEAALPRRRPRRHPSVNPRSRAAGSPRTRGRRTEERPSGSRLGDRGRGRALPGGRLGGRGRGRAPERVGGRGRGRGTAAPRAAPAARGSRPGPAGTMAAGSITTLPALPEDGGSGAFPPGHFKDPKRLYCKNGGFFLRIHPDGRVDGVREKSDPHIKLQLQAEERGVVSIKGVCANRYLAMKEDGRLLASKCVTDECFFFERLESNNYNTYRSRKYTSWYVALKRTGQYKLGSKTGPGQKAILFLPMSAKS

On to `CN1C=C(C(=O)OCCS(C)(=O)=O)C(C(=O)OCCS(C)(=O)=O)=CC(CCCO)=CC1C1CC1` (stereo not given), for which the composite z-score in assay [1] is 0.464; in [2] it was -0.202; in [3] it was 0.686; in assay [4], 0.901; in assay [5] it was 0.186; in [6] it was -0.275. The figures for the composite z-score in [8] and in assay [9] were 0.889 and 0.288, respectively. The z-score in [7] is 0.664; in assay [10], -0.0115 (inactive).

As for `O=C1OCCC/C=C\[C@H]2OC34C=CCN(Cn5nnc6ccccc65)C(=O)[C@H]3N(CCCCCO)C(=O)[C@@H]4C12` (stereo not given in full), the composite z-score in assay [1] is 0.123; in assay [2] it was -0.654; in assay [3] it was -0.43; in assay [4], -1.02; in assay [5] it was -0.31; in [6] it was -1.16. For the same molecule, the composite z-score in assay [8] is -0.204; in assay [9], -1.03. In addition, the z-score in assay [7] is 0.248; in assay [10], 0.786 (inactive).

Regarding `CCOC(=O)C[C@H]1[C@H](OC(=O)Cc2ccc3c(c2)OCO3)[C@@H](NC(=O)C2CCCCC2)c2cc(OCCCO)ccc2N1C(=O)Cc1ccc(OC)cc1`, the composite z-score was 0.135 in assay [1]; 0.807 in [2]; 0.673 in assay [3]; 0.66 in [4]; 0.139 in [5]; 0.221 in assay [6]. Also, the composite z-score in assay [8] stood at 0.333; in assay [9], 0.0679. For the same molecule, the z-score in assay [7] was 2.5; in [10], -1.27 (inactive).

As to `COC(=O)C[C@H]1O[C@]2(C(=O)N(Cc3ccccc3)c3ccc(NC(C)=O)cc32)[C@@H](C)[C@@H]1[Si](C)(C)c1ccc(OC)cc1`, the composite z-score in [1] is 0.242; in [2] it was 0.822; in [3], -0.0722; in assay [4], 0.483; in assay [5], 0.528; in [6] it was 0.52. The composite z-score worked out at 0.68 in [8] and 0.657 in [9]. Further, the values for the z-score in assay [7] and in [10] were -0.922 and 0.531 (inactive), respectively.

As to `COC(=O)C(CC#Cc1ccc2c(c1)[C@]1(C(=O)N2)[C@H](C(=O)NC[C@H](O)c2ccccc2)[C@H]2C(=O)O[C@H](c3ccccc3)[C@H](c3ccccc3)N2[C@@H]1c1ccc(OCCO)cc1)C(=O)OC`, the composite z-score in assay [1] was found to be 1.5; in [2], 1.21; in assay [3], 0.538; in [4] it was 0.957; in [5], 1.25; in assay [6], 0.937. Also, the results for the composite z-score in [8] and in assay [9] were 1.69 and 1.21, respectively. Further, the z-score was -1.32 in [7] and -1.83 (inactive) in assay [10].

With `COCCOC(=O)N1C(=O)[C@@]2(c3cc(C#CCCO)ccc31)[C@H](C(=O)NC[C@H](O)c1ccccc1)[C@H]1C(=O)O[C@H](c3ccccc3)[C@H](c3ccccc3)N1[C@@H]2c1ccc(O)cc1`, the composite z-score in [1] is 1.69; in assay [2], 0.789; in assay [3], 0.148; in assay [4], -0.134; in assay [5], 1.09; in assay [6] it was 0.837. In addition, the composite z-score in assay [8] was found to be 0.429; in assay [9] it was 0.363. Further, the z-score in [7] is -0.319; in assay [10], 0.788 (inactive).

Regarding `CC(C)=CCCC(C)=CC(O)C1C=CC2C(=O)N(c3ccccc3)C(=O)C2N1Nc1ccccc1` (stereo not given), the composite z-score in [1] worked out at 1.79; in [2], 1.18; in assay [3] it was 0.63; in assay [4], 1.01; in assay [5], 1.14; in assay [6], 0.227. The composite z-score in assay [8] amounted to 0.16; in assay [9], 1.3. Further, the z-score is -0.773 in assay [7] and 0.0145 (inactive) in [10].

Turning to `COC(=O)[C@@]1(Cc2ccc(F)cc2)[C@H]2c3cc(C(=O)N4CCCC4)n(Cc4cccc5ccccc45)c3C[C@H]2CN1C(=O)c1ccccc1`, the composite z-score was 1.98 in assay [1]; 1.28 in assay [2]; 2.08 in assay [3]; 0.83 in [4]; 0.0834 in assay [5]; -0.426 in assay [6]. For the same molecule, the composite z-score in assay [8] is -0.0668; in assay [9], 1.06. The z-score in assay [7] was 0.917; in [10], 0.943 (inactive).

Turning to `CCCCC(CC)C(O)C1C=CC2C(=O)N(c3ccccc3)C(=O)C2N1Nc1ccccc1` (stereo not given), the composite z-score was 0.804 in assay [1]; 1.19 in assay [2]; 0.462 in [3]; 0.881 in [4]; 0.858 in assay [5]; -0.411 in [6]. Also, the composite z-score in [8] was -0.249; in [9], 1.15. The z-score was -0.99 in assay [7] and -0.15 (inactive) in assay [10].

For the molecule `O=C1N(CCS(=O)(=O)c2ccccc2)Cc2ccccc2[C@H]2OC(c3ccc(OCCCO)cc3)=N[C@@]12CCS(=O)(=O)c1ccccc1`, the composite z-score in [1] was 2.44; in assay [2], 1.21; in [3], 0.772; in assay [4] it was 0.561; in assay [5], 1.33; in assay [6], 1.31. Further, the composite z-score in [8] is -0.0425; in assay [9] it was 1.09. The z-score is -1.15 in assay [7] and -1.7 (inactive) in assay [10].

Regarding `CC(C)CNC(=O)[C@@]1(c2ccc([N+](=O)[O-])cc2)CC(=O)N(CC23CC4CC(CC(C4)C2)C3)[C@@H]1c1ccc(CO)cc1I`, the composite z-score was found to be 1.33 in assay [1]; 1.14 in assay [2]; 0.775 in assay [3]; 0.635 in assay [4]; 1.39 in assay [5]; 1.31 in assay [6]. Besides, the results for the composite z-score in [8] and in assay [9] were 1.12 and 0.352, respectively. Besides, the z-score in assay [7] was 1.12; in assay [10], -0.447 (inactive).
